This passage reports relative % inhibition results from the supplement of paper PMC3842684.

In test [1] the test system is P. falciparum NF54-pfs16-GFP early (I-III) stage gametocytes. The test is described as follows: relative % inhibition of viable gametocyte number; higher = more gametocytocidal. The following applies: stage: early (I-III) gametocyte, incubation 72 h. An outline of the steps: (§1)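 Viable gametocytes were counted by confocal imaging as elongated GFP objects carrying MitoTracker Red signal above a cut-off, after 72 h of compound exposure (5 or 0.5 µM) at 37°C in 5% CO2 and 5% O2 and overnight staining. The NF54 pfs16-GFP gametocytes had been magnet-isolated at early (I/IIa, day 2) or late (day 8) stage and plated at 10% parasitaemia, 0.1% haematocrit in 384-well poly-D-lysine imaging plates. Relative inhibition was normalised to vehicle and positive-control wells within each plate.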

For test [2], the system named is P. falciparum NF54-pfs16-GFP late (IV-V) stage gametocytes. Described as above. The settings on record: stage: late (IV-V) gametocyte, incubation 72 h. An outline of the steps: as §1

Structures are written as SMILES.

With `COc1ccc(C2c3ccc4ccccc4c3Oc3ncn(CCCN(C)C)c(=N)c32)cc1` (stereo unspecified), the relative % inhibition was 76.2% in test [1] (0.5 µM), -22.6% in test [1] (5 µM), 108% in test [2] (0.5 µM) and 115% in test [2] (5 µM).
For `O=C(Nc1ccc(N2CCCCC2)c(Cl)c1)c1ccc(Br)o1` the same measures were 5.95%, 8.62%, 6.1% and 22.2%.
In the same order, the values of `CCOc1ccc(-c2nc(NC(=O)c3cccc(S(C)(=O)=O)c3)sc2C)cc1` are 17.8%, 15.4%, 4.66% and -3.57%.
In the same order, the values of `COc1ccc2c(c1OC)C(=O)N1c3ccccc3N=C(c3ccc(C)cc3)CC21` (stereo unspecified) are 11.7%, 60.6%, -8.16% and 5.82%.
Turning to `O=C(Nc1ccc(Cl)c(Cl)c1)Nc1ccc(Cl)c(Cl)c1`, the relative % inhibition in test [1] (0.5 µM) came out at 4.74%; in test [1] (5 µM) it was 96%; in test [2] (0.5 µM), 17.5%; in test [2] (5 µM), 48.8%.
In the same order, the values of `Cc1cc(=O)oc2c1ccc1oc(C(=O)c3ccccc3)c(C)c12` are 8.22%, 5.4%, 17.2% and -4.53%.
For `O=C1C2=C(Nc3ccccc3SC2c2ccccc2)c2ccccc21` (stereo unspecified) the same measures were -7.59%, -12.7%, 61.6% and 55.8%.
In the same order, the values of `N=c1n(CCN2CCCCC2)c2ccccc2n1CC(=O)c1ccc(Cl)c(Cl)c1` are -10.5%, 76.8%, 55.4% and 96.9%.
As to `Oc1c(C(Nc2ccccn2)c2cccc(Oc3ccccc3)c2)ccc2cccnc12` (stereo unspecified), the relative % inhibition in test [1] (0.5 µM) was 1.66%; in test [1] (5 µM), 98.2%; in test [2] (0.5 µM), 18.4%; in test [2] (5 µM), 97.7%.
In the case of `Cc1ccc(C)c(Cn2c(N3CCC(C(=O)NCc4cccs4)CC3)nc3ccccc32)c1`, the relative % inhibition in test [1] (0.5 µM) was determined as 13.8%; in test [1] (5 µM) it was 39.4%; in test [2] (0.5 µM), 6.18%; in test [2] (5 µM) it was 31.6%.
In the same order, the values of `CCN1CCN(c2c(C(=O)c3ccccc3)cnc3cc(OC)c(OC)cc23)CC1` are 2.47%, -13.5%, 12.1% and -8.91%.
Regarding `COc1cccc(Cn2c(Oc3ccccc3)nc3c2c(=O)n(C)c(=O)n3C)c1`, the relative % inhibition was 1.22% in test [1] (0.5 µM), -14% in test [1] (5 µM), 6.35% in test [2] (0.5 µM) and 9.52% in test [2] (5 µM).
In the same order, the values of `COc1ccc(C2=C(c3ccc(OC)cc3)C3(c4ccccc4)C(=O)C2(c2ccccc2)C2C(=O)N(c4ccc(C)cc4)C(=O)C23)cc1` (stereo unspecified) are 60.3%, 84.7%, 34.3% and 28.5%.
For `COc1ccc(Nc2nc(NCc3ccccc3)c3ccccc3n2)cc1` the same measures were 84.8%, 98.1%, 81.6% and 107%.
